Rab9 prom act – qHTS Assay for Rab9 Promoter Activators. Huh7 Rab9 promoter-luciferase reporter, luminescence, 24 h. 2.8% of 320,000 active. Potency, µM (highest dose often 9.22 µM), for the others: at the highest dose activation, negative = inhibition, most hits filed as activators; note: % of control where 0% means no effect; nearly all actives have a fitted effect of over 60% in size
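Stable Rab9-luc Huh7, 1500 cells/well, 2 h settle; cmpd in DMSO, 24 h, 37 °C/5% CO2; luciferase reagent 10 min RT; luminescence.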
SMN2 splice enh – qHTS Assay for Enhancers of SMN2 Splice Variant Expression; Potency, µM (series often up to 46.1 µM), for the others: top-dose activity change, positive = activation, most hits filed as activators; HEK293 SMN2-luciferase splicing reporter, luminescence, 30-36 h; AID 1458, 2008; 2.8% of 210,000 active; note: % of control where 0% means no effect; nearly all actives have a fitted effect of over 55% in size
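HEK293 cells carry an SMN2 minigene-luciferase reporter in which exon 7 inclusion puts luciferase in frame. Cells were seeded at 2000 cells/well, attached for 10-12 hours, then exposed to compounds for 30-36 hours at 37C before ONE-Glo luminescence.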
ELG1 genotox – qHTS screen for small molecules that induce genotoxicity in human embryonic kidney (HEK293T) cells expressing luciferase-tagged ELG1; Potency, µM (highest dose often 46 µM), for inactives: top-dose activity change, positive = activation, hits mostly activators; 1.3% of 330,000 active; HEK293T ELG1-luciferase reporter, luminescence, 16 h; note: % of control where 0% means no effect; nearly all actives have a fitted effect of over 60% in size
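Reporter readout depends on ELG1 protein level, which increases with genetic stress. After 16 hr compound exposure at 37 °C, luciferase activity was quantified using ONE-Glo.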
FLuc counter – qHTS profiling assay for firefly luciferase inhibitor/activator using purifed enzyme and Km concentrations of substrates (counterscreen for miR-21 project). purified FLuc, Km substrates, luminescence inhibition. 6.9% of 360,000 active. Luciferin 4-monooxygenase (Photinus pyralis), P08659. Potency, µM (highest dose often 57.5 µM), inactives show at the highest dose activity change, negative = inhibition, hits mostly inhibitors;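 note: plate controls were vehicle for no effect and reference inhibitor for full effect; nearly all actives have a fitted effect of over 55% in size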
Target sequence (P08659 whole entry, looked up): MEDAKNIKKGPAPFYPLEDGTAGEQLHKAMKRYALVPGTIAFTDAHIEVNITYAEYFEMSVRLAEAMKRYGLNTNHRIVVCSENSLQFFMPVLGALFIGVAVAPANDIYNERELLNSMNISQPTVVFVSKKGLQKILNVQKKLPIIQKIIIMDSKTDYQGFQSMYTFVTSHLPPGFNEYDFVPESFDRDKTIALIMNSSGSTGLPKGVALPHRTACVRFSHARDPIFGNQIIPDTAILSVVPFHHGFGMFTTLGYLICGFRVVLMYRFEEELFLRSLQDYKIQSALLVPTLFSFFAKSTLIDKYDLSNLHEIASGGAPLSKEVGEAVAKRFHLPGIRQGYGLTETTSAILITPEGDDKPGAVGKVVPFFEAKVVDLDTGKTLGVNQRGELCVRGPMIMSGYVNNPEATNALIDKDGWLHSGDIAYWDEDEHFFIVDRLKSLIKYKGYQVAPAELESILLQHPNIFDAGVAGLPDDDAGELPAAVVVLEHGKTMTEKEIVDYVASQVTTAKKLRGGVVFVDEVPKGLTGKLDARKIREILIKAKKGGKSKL
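Purified P. pyralis luciferase, 10 nM final, with Km-level 10 uM D-luciferin and 10 uM ATP in 50 mM Tris acetate pH 7.5, 10 mM Mg acetate, 0.01% Tween-20, 0.05% BSA; 6-point qHTS titration about 60 µM downward; luminescence read.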
Luc counter – Counterscreen for Luciferase (Kinase-Glo TM) Inhibition; Potency, µM (highest dose often 38.3 µM), inactives show at the highest dose activity change, negative = inhibition, hits mostly inhibitors; Kinase-Glo luciferase, ATP luminescence, 8 min; 0.28% of 200,000 active; Luciferin 4-monooxygenase (Photuris pensylvanica), Q27757; note: % is set by controls: 0 for no effect and ±100 for the full control effect; nearly all actives have a fitted effect of over 60% in size
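Luminescence was the read-out, taken after 8-minute incubation at ambient temperature. Luciferase turned over luciferin with 10 uM ATP in imidazole pH 7.2 buffer containing KCl, MgCl2, Tween 20 and BSA.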
NPC1 promoter act – qHTS Assay for NPC1 Promoter Activators. Huh7 NPC1 promoter luciferase reporter, 24 h. Potency, µM (titrated, usually from 9.22 µM), for inactives: top-dose activation, actives largely listed as activators. 2.4% of 320,000 active. AID 485313, 2010; note: % of control where 0% means no effect; nearly all actives have a fitted effect of over 60% in size
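Luciferase expression driven by the NPC1 promoter was measured in stably transfected Huh7 cells after a 24 h compound incubation, using a luciferase reagent and a luminescence read.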
Starred values were filed as active, the others as inactive; ? = inconclusive; . = no result shown; [ ] = remark or other dose. A selection: hits, their analogues and other compounds. The true share with any hit is near 7.5%. Calls come from the whole dose curve; as a rule, active = well fitted curve in the direction sought with a large enough effect; inconclusive = small, poorly fitted or top-dose-only effect, or another doubt; inactive = no such curve, though single readings can be large; an effect the other way counts as inactive or inconclusive. Potency is the fitted concentration of half-maximal effect.

SMILES	Rab9 prom act	SMN2 splice enh	ELG1 genotox	FLuc counter	Luc counter	NPC1 promoter act
CC(C)(C)C(=O)Nc1ccc(C(=O)COC(=O)C2=COCCO2)cc1	-4.1%	.	1.3%	-18.9%	.	2.5%
N=c1ccn2c(n1)O[C@H]1[C@@H](O)[C@@H](CO)O[C@H]12	.	-35.8%	.	.	1.5%	.
COc1ccc2nc(NC(=O)c3cnccn3)sc2c1	2.24µM*	3.98µM*	?	3.01µM*	-16.2%	3.16µM*
O=S(=O)(N/N=C\c1ccc2c(c1)OCO2)c1ccccc1	0.1%	.	7.8%	21.3µM*	.	-0.5%
CC(N)C(=O)NC(C(=O)N1CCCC1C(=O)NC(c1ccccc1)c1ccccc1)C(C)C (stereo not given)	-0.2%	.	-2.5%	3.7%	.	-4.6%
COc1ccc(/C=N/Nc2cc(OC)ncn2)cc1	1µM*	.	1.84µM*	0.953µM*	.	3.55µM*
CSc1ccc(/C=N/Nc2ccc(Cl)c(C(=O)O)c2)cc1	?	1.78µM*	?	0.536µM*	2.2%	0.1µM*
Cc1ccc(Cn2nc(C)cc2C(=O)Nc2ccccc2Cl)cc1	2.51µM*	.	23.1µM*	12µM*	.	?
O=C(CSc1nc2c([nH]c3ccccc32)c(=O)n1-c1ccccc1)Nc1cccc(C(F)(F)F)c1	.	.	.	3.7%	.	.
COc1ccc(-c2cn3cc(C)ccc3n2)cc1OC	0.631µM*	3.98µM*	1.03µM*	0.849µM*	?	1µM*
Cc1[nH]c(=O)[nH]c(=O)c1S(=O)(=O)Nc1cccc(C(F)(F)F)c1	-1.6%	.	0.9%	0.9%	.	-2.7%
CC(C)OC(=O)c1ccc(NC(=O)c2ccco2)cc1	3.16µM*	.	2.82µM*	13.5µM*	-4.3%	2.51µM*
O=C(Nc1sc2c(c1C(=O)O)CCCCC2)c1ccccc1F	3.98µM*	5.62µM*	-7.3%	10.7µM*	-4.7%	3.16µM*
COc1ccc(C(=O)Nc2nc3ccc(OC)cc3s2)cc1	?	.	?	1.69µM*	.	2.51µM*
Cc1c(C)n2c(SCC(=O)NCc3ccc4c(c3)OCO4)nnc2[nH]c1=O	6.5%	.	-6.4%	6.0%	.	0.9%
COc1cccc(C(=O)NC(=S)Nc2nnn(C)n2)c1	-3.6%	12.5%	10.3%	0.5%	-5.3%	-0.8%
CCCSc1nnc2c(n1)OC(c1sccc1C)Nc1ccccc1-2 (stereo not given)	.	3.16µM*	.	?	.	.
O=C(N[C@@H](Cc1c[nH]c2ccccc12)C(=O)O)c1ccccc1Cl	-7.1%	.	0.9%	-18.4%	.	-1.3%
Cc1cccc(N(C)S(=O)(=O)c2nnc(NC(=O)C(C)Oc3ccccc3)s2)c1 (stereo not given)	.	.	.	4.78µM*	.	.
O=C(Nc1ccccc1)c1ccc2nc(-c3ccco3)c(-c3ccco3)nc2c1	-2.6%	7.6%	-25.9%	1.1%	-22.6%	-0.9%
COCCNC(=O)c1ccc(C)cc1C	-8.1%	5.1%	0.4%	-0.7%	3.4%	-0.4%
COc1ccc(-c2csc(NC(=O)c3ccccc3S(C)(=O)=O)n2)cc1	6.2%	-13.5%	-10.3%	?	-1.4%	-0.2%
O=C(Nc1nc2c(Cl)cccc2s1)c1ccc([N+](=O)[O-])o1	9.3%	.	-12.1%	?	.	-1.9%
CCSc1nnc(NC(=O)[C@H](C)NC(=O)c2ccccc2Cl)s1	-1.3%	1.8%	-1.8%	-11.6%	0.1%	0.0%
CCCN1C(=O)/C(=C/c2c(N3CCNC(=O)C3CC(=O)OC)nc3c(C)cccn3c2=O)SC1=S (stereo not given)	-1.8%	.	-4.7%	-0.9%	.	-4.2%
Cc1cccc(NC(=O)c2cc3ccccc3o2)c1	1.41µM*	12.6µM*	20.6µM*	3.79µM*	?	1.26µM*
O=C(Nc1nc2c(F)cc(F)cc2s1)c1ccccn1	0.1µM*	2.82µM*	9.2µM*	0.675µM*	?	0.112µM*
CN(C)c1ccc(-c2nc3ccccn3c2/N=C/c2ccc(Br)cc2)cc1	?	3.16µM*	?	0.601µM*	?	?
CC(/C=N\NC(=O)c1cc(C)oc1C)=C\c1ccccc1	2.51µM*	?	?	2.13µM*	-25.3%	?
CN[C@@H]1[C@H](O[C@H]2[C@@H](O[C@@H]3[C@@H](O)[C@@H](O)[C@@H](N=C(N)N)[C@@H](O)[C@@H]3N=C(N)N)O[C@@H](C)[C@]2(O)CO)O[C@H](CO)[C@@H](O)[C@@H]1O	.	-23.1%[20.6 µM]	.	.	-1.1%[17.1 µM]	.

Screens from PubChem.
